A selection: hits, their analogues and other compounds. The true share with any hit is near 22%.
CYP2C9 inhib = blockers of cytochrome P450 2C9 activity – biochemical, luminescence, ADME assay, primary screen. inhibition, % at 5 µM. hit rate 20% among 96,000. CYP2C9 Supersomes, luciferin-H conversion;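 active = blocking of liver enzyme CYP2C9 beyond about 50% at 5 µM, limit read from the data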
CYP2C19 act = human CYP2C19 activators, primary screen, biochemical, luminescence. recombinant CYP2C19, luciferin-H EGE luminescence; hits give high values; 0 = fully inhibited enzyme, 1 = untreated enzyme. AID 1025, 2008. 96,000 tested, under 10 active. activation factor at 5 µM. Cytochrome P450 2C19 (Homo sapiens), P33261;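 active = activation factor of at least 2 at 5 µM in the primary screen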;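 also: 0 = wells with 2.5 mM tranylcypromine and 1 = vehicle-only wells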
Target sequence (P33261 whole entry, looked up): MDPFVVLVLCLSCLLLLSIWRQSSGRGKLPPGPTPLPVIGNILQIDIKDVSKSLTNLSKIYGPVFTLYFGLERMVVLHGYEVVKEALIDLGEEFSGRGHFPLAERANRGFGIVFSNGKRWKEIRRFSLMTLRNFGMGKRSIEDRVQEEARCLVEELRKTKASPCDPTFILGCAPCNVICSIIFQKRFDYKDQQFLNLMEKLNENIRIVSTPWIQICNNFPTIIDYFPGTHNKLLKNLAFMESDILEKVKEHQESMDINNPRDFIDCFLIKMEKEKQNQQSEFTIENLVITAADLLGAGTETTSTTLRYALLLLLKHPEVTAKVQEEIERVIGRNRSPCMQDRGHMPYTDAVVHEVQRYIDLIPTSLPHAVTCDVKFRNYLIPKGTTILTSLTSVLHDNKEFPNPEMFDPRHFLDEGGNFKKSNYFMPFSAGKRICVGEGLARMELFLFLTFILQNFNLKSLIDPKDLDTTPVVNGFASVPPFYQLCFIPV
CYP2C19 inh = blockers of cytochrome P450 2C19 activity – biochemical, luminescence, ADME assay, primary screen; P33261; CYP2C19 Supersomes, luciferin-H EGE luminescence, 30 min; inhibition, % at 5 µM; hit rate 21% among 96,000; AID 778, 2007;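 active = CYP2C19 inhibition above a set limit at 5 µM in the primary screen, cut at about 50% in these data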;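 also: plate controls were negative control wells for no effect and 2.5 mM tranylcypromine positive control for full effect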
E-sel TNF inh = E-selectin induction blockers in HUVEC – imaging, immunofluorescence, high content, primary screen. HUVEC TNFa-induced E-selectin immunofluorescence. inhibition, % at 2 µM. hit rate 0.71% among 120,000;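 active = inhibition above the batch mean plus 3 SD, and confirmed as a hit on visual image review, cut at about 43% in these data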;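 also: 0% = TNF-stimulated DMSO wells and 100% = unstimulated control wells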
F-actin modifier = modifiers of F-actin cytoskeleton organization, primary screen, imaging, HUVEC, phalloidin staining, high-content imaging; HUVEC TNFa F-actin phalloidin imaging; hit rate 0.18% among 91,000; inhibition, % at 2 µM;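 active = inhibition above the batch mean plus 3 SD and confirmed as a hit by visual image inspection, cut at about 30% in these data, passing the limit was not always enough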
CYP2C9 activ = human CYP2C9 activators, primary screen, biochemical, luminescence | recombinant CYP2C9, luciferin-H conversion; hits give high values; factor 1 = untreated enzyme, 0 = blocked | hit rate 1.4% among 96,000 | activation factor at 5 µM;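 active = activation factor of 2 or more for CYP2C9 at a 5 µM dose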;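 also: 0 = sulfaphenazole-blocked wells and 1 = vehicle-only wells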
Active calls of the source: *; · = no result shown.

SMILES | CYP2C9 inhib | CYP2C19 act | CYP2C19 inh | E-sel TNF inh | F-actin modifier | CYP2C9 activ
Cc1ccc(Cn2nc(C)c(NC(=O)CSc3nc4c(c(C(F)(F)F)n3)CCc3ccccc3-4)c2C)cc1 | · | · | · | -31 | · | ·
Cc1cc(C(=O)N2CCc3ccccc32)c2ccccc2n1 | 38 | 0.3 | 65* | 64* | 3 | 0.6
CCCOc1ccc(N2CC(C(=O)Nc3ccccc3OC)CC2=O)cc1 (stereo not drawn) | 36 | 1 | 1 | · | 1 | 0.6
Cc1ccc(OCCn2cnc3sc(C(N)=O)c(C)c3c2=O)cc1 | · | · | · | -3 | · | ·
CCOC(=O)c1c(C)n(C)c2ccc(OC(=O)c3ccoc3)cc12 | -2 | 1 | 0 | 5 | -5 | 1
Cc1nc2nc[nH]n2c(=O)c1CC(=O)O | -2 | 1 | 0 | -9 | 10 | 1
COc1cc(NS(=O)(=O)N2CCCC2)cc(OC)c1OC | -17 | 0.7 | 32 | 1 | 4 | 1.2
O=C(CSc1nnnn1-c1ccccc1)CC(=O)Nc1ccc(Cl)cc1 | -140 | 0.9 | 14 | 0 | -3 | 2.4*
N#CC1=C(N)Oc2cc(N)ccc2C1C1CC=CCC1 (stereo not drawn) | 76* | 0.1 | 89* | -15 | 11 | 0.2
COc1ccccc1CN=Cc1[nH]c2ccc(Br)c(Cl)c2c1O | 73* | 0.2 | 85* | · | 6 | 0.3
CCCCCn1c(Sc2ncccn2)nc2c1c(=O)[nH]c(=O)n2C | · | · | · | 8 | 5 | ·
Cc1ccc(N(CC(=O)N2CCN(C3CCCCC3)CC2)S(=O)(=O)c2cccnc2)cc1 | 74* | 0.7 | 31 | · | -29 | 0.3
Cc1cc(NC(=O)CSc2nnc3c(C)cc4cc5c(cc4n23)OCO5)no1 | 13 | 1 | 2 | · | · | 0.9
COC(=O)CNC(=O)CN1C(=O)N(c2ccccc2)C(N(O)C(=O)Nc2ccccc2)C1(C)C (stereo not drawn) | -1 | 0.9 | 12 | 6 | -2 | 1
CCOc1ccc(N(C(C)=O)c2nc(C)cc(C)c2C#N)cc1 | · | · | · | 0 | -11 | ·
COC(=O)CN(c1cc(OC)ccc1OC)S(=O)(=O)c1ccc(OC)c(OC)c1 | 63* | 0 | 95* | -41 | · | 0.4
C/C(=N\Nc1cc(Cl)nc(C)n1)c1ccc(Cl)c(Cl)c1 | -34 | 1 | -1 | · | · | 1.3
CCOC(=O)N1CCN(C(=O)CN(C)S(=O)(=O)c2ccc(OC)c(OC)c2)CC1 | -44 | 1 | -5 | -6 | -16 | 1.4
CCOC(=O)c1cccc(NC(=O)CCc2nc(-c3ccccc3F)no2)c1 | 17 | 0.9 | 7 | -14 | 19 | 0.8
Cc1ccc(Oc2ncnc(N)c2[N+](=O)[O-])cc1 | · | · | · | -17 | · | ·
Cc1cc(C(=O)COc2cccnc2[N+](=O)[O-])c(C)n1Cc1cccs1 | · | · | · | 2 | · | ·
Cc1nn(C)c(C)c1NC(=O)C12CC3CC(CC(C3)C1)C2 | · | · | · | 4 | · | ·
O=C(N1CCOCC1)N1CCN(c2ccccc2F)CC1 | -9 | 0.9 | 11 | -29 | -13 | 1.1
CCn1c(SCC(=O)Nc2nc(-c3ccccc3)cs2)nnc1-c1ccccc1 | 96* | 0.1 | 94* | 25 | -15 | 0
COc1ccc(C(=O)NCCSCc2ccccc2C)cc1 | 52* | 0.4 | 55* | 8 | -12 | 0.5
SMILES | CYP2C9 inhib | CYP2C19 act | CYP2C19 inh | E-sel TNF inh | F-actin modifier | CYP2C9 activ
CCOc1ccc(S(=O)(=O)Nc2ccc(S(=O)(=O)N3CCCCC3)cc2)cc1 | 86* | 0.5 | 53* | -6 | 14 | 0.1
Cc1cc(C)c(C#N)c(N2CCSCC2)n1 | -2 | 0.9 | 14 | 16 | -1 | 1
O=C1COc2ccc(C(=O)COC(=O)C3CCN(S(=O)(=O)c4cccs4)CC3)cc2N1 | 5 | 1.1 | -14 | · | -5 | 0.9
N#Cc1nc(-c2ccccc2F)oc1NCCN1CCOCC1 | 27 | 0.4 | 64* | · | -7 | 0.7
CCC1(C)NC(=O)N(/N=C/c2cc(OC)c(O)c(OC)c2)C1=O (stereo not drawn) | · | · | · | 3 | · | ·
O=C(NCc1cc(C(F)(F)F)cc(C(F)(F)F)c1)C1CC(c2c(Cl)cccc2Cl)=NO1 (stereo not drawn) | 77* | 0.4 | 62* | -5 | 15 | 0.2
COc1cccc(CN(CC(=O)NC2CCCC2)C(=O)Cn2nnc(-c3cccs3)n2)c1 | 97* | 0.3 | 66* | -21 | -23 | 0
COc1ccc2c(C)cc(SCC(=O)Nc3c(C)n(C)n(-c4ccccc4)c3=O)nc2c1 | 11 | 0.9 | 12 | -5 | 12 | 0.9
COc1ccc(N2CCN(C(=O)C(OC(C)=O)c3ccccc3)CC2)cc1 (stereo not drawn) | -11 | 1 | -4 | 10 | -20 | 1.1
O=C1CCCCCN1CSc1nc2ccccc2s1 | -16 | 0.7 | 34 | 2 | -4 | 1.2
O=C(Nc1ccccc1)N1CCC(c2ccccc2)C1 (stereo not drawn) | 12 | 0.3 | 73* | 21 | 65* | 0.9
c1ccc(-c2nc3ccccc3s2)nc1 | -4 | 0.9 | 9 | 12 | 42 | 1
Fc1ccc(CNc2ccc(CNc3ncn[nH]3)cc2)cc1 | 33 | 0.4 | 64* | -82 | · | 0.7
CCc1ccccc1NC(=O)CSc1n[nH]c(C)c1[N+](=O)[O-] | · | · | · | 17 | · | ·
CCOc1ccc(NC(=O)CSc2nnc(-c3ccncc3)n2CC2CCCO2)cc1 (stereo not drawn) | 49 | 0.7 | 29 | 47 | -6 | 0.5
Cc1ccc(S(=O)(=O)n2ccc(-c3cccc(OCc4c(F)cccc4Cl)c3)n2)cc1 | 68* | 0.8 | 20 | 8 | 28 | 0.3
N#Cc1cccc(NC(=O)CSc2ccccc2)c1 | 24 | 0.7 | 34 | -8 | -2 | 0.8
O=C(CSc1nnc(-c2cccs2)n1Cc1ccco1)Nc1ccc2c(c1)OCO2 | 63* | 0.7 | 33 | -24 | 16 | 0.4
C=CCN(Cc1cc(OC)ccc1OC)S(=O)(=O)N(C)C | 64* | 0 | 96* | · | -16 | 0.4
CCOC(=O)c1ccc(COC(=O)c2cc3ccccc3oc2=O)o1 | 8 | 0.5 | 52* | 2 | 7 | 0.9
CCC(=O)Nc1ccc(Nc2nc(C)c([N+](=O)[O-])c(Nc3ccc(NC(=O)CC)cc3)n2)cc1 | · | · | · | -35 | · | ·
CCn1c(=O)cc(SCC(=O)Nc2cc(OC)c(OC)c(OC)c2)c2ccccc21 | -188 | 0.2 | 77* | 1 | 26 | 2.9*
CN(C)c1nc(N2CCN(c3ccccc3)CC2)c(C#N)c(=O)o1 | -94 | 0 | 97* | -18 | -17 | 1.9
COc1ccc(-n2c(=O)c3c4c(sc3n(CC(=O)NCc3ccco3)c2=O)CCC4)c(OC)c1 | · | · | · | -10 | 15 | ·

High-throughput results (PubChem BioAssay)
